The values below come from PubChem BioAssay (NCI).

Among the test systems are HCT-15 colon; HT29 colon; SNB-75 CNS; SNB-19 CNS; U251 CNS; PC-3 prostate; SK-MEL-5 melanoma; UACC-62 melanoma; LOX IMVI melanoma; SK-MEL-28 melanoma; EKVX NSCLC; SN12C renal; UO-31 renal; TK-10 renal; ACHN renal; CAKI-1 renal; A498 renal; CCRF-CEM leukemia; MOLT-4 leukemia.
Holding throughout (experiment): NCI-60 one-dose screen, 48 h (100 = growth as untreated, 0 = no growth, -100 = all killed)
What all share (details): 10 µM unless noted

Each structure is given as a SMILES string. This is part of a sample that, as a whole, favours compounds with a hit. Of some 83,000 tested, about 20% had one in any assay.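 Cells were grown in 96-well plates and exposed to the test compound at a single concentration for 48 hours; results are reported as percent growth, with values below 10 considered active.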 A number with no mark means an inactive call. Activity calls are given as the source filed them.

Turning to `COc1ccc(-c2cc3c(C)nc(N)nc3n(C3CCC(OCCO)CC3)c2=O)cn1` (configuration not stated), the growth in the test with HCT-15 colon is 3.45% (active); in the test on HT29 colon, 1.24% (active); in the test on SNB-75 CNS it was -50.6% (active); in the test on SNB-19 CNS, -7.7% (active); with U251 CNS it was -13.8% (active); in the test with PC-3 prostate, 5.19% (active). Also, the growth in the test on SK-MEL-5 melanoma is -77.3% (active); with UACC-62 melanoma it was -52.5% (active); with LOX IMVI melanoma it was -55.5% (active); in the test with SK-MEL-28 melanoma, -29.4% (active); in the test on EKVX NSCLC it was -4.74% (active); with SN12C renal, 7.14% (active). Further, the growth in the test with UO-31 renal is -33.8% (active); in the test with TK-10 renal, -43.4% (active); in the test with ACHN renal, -10.3% (active); with CAKI-1 renal, -43.4% (active); in the test with A498 renal, -55.8% (active); in the test on CCRF-CEM leukemia, 14.6%. Also, the growth in the test on MOLT-4 leukemia is 8.49% (active).
`Cc1nc2ccc(-n3ncc(C(=O)c4cc5ccccc5[nH]4)c3N)cc2[nH]1`: the growth was 30.9% in the test with HCT-15 colon; 23.1% with HT29 colon; 39.9% with SNB-75 CNS; 48.2% in the test with SNB-19 CNS; 24.4% with U251 CNS; 41.1% in the test on PC-3 prostate. In addition, the growth in the test with SK-MEL-5 melanoma is 32.8%; in the test with UACC-62 melanoma, 43.5%; in the test on LOX IMVI melanoma, 14.8%; with SK-MEL-28 melanoma, 69.7%; with EKVX NSCLC, 63.9%; with SN12C renal, 61.2%. The growth is 48.9% in the test on UO-31 renal; 71.3% in the test on TK-10 renal; 49.8% in the test on ACHN renal; 62.2% in the test on CAKI-1 renal; 8.03% (active) with A498 renal; 43.8% with CCRF-CEM leukemia. Also, the growth in the test on MOLT-4 leukemia was 25.1%.
For `CN(C)C[C@@H]1CCn2cc(c3ccccc32)C2=C(C(=O)NC2=O)c2cn(c3ccccc23)CCO1`, the growth with HCT-15 colon was -31.7% (active); with HT29 colon, 0.848% (active); in the test with SNB-75 CNS, -76.1% (active); in the test on SNB-19 CNS, 15.3%; in the test with U251 CNS, -70.8% (active); with PC-3 prostate, 0.163% (active). Further, the growth in the test on SK-MEL-5 melanoma is 22.5%; in the test on UACC-62 melanoma, 43%; in the test with LOX IMVI melanoma it was -70.1% (active); in the test on SK-MEL-28 melanoma it was -92.6% (active); in the test with EKVX NSCLC it was 30.5%; in the test with SN12C renal it was -59.7% (active). The growth is -49.1% (active) in the test on UO-31 renal; 11.5% in the test with TK-10 renal; -89.9% (active) with ACHN renal; -3.96% (active) in the test with CAKI-1 renal; -4.95% (active) with A498 renal; -0.337% (active) in the test on CCRF-CEM leukemia. Besides, in the test with MOLT-4 leukemia, the growth is -4.3% (active).
With `CCCCOc1nc2cc(Cl)ccc2cc1/C=C/c1cc(/C=C/c2cc3ccc(Cl)cc3nc2OCCCC)n(-c2ccccc2)n1`, the growth in the test on HCT-15 colon was 112%; with HT29 colon, 88.9%; in the test with SNB-75 CNS, -17.4% (active); in the test with SNB-19 CNS, 69.9%; in the test on U251 CNS, 43.2%; in the test with PC-3 prostate it was 86.3%. Further, the growth in the test with SK-MEL-5 melanoma was 106%; with UACC-62 melanoma, 72.7%; with LOX IMVI melanoma, 86.2%; in the test on SK-MEL-28 melanoma it was 112%; with EKVX NSCLC, 113%; in the test on SN12C renal, 94%. In addition, the growth was 89.9% in the test with UO-31 renal; 91.4% in the test on TK-10 renal; 75.6% with ACHN renal; 78.5% with CAKI-1 renal; 97.9% with A498 renal; 98.9% with CCRF-CEM leukemia. Further, the growth in the test with MOLT-4 leukemia was 84.8%.
Consider `CN1CCN(c2nc(C3=C(c4c[nH]c5ccccc45)C(=O)NC3=O)c3ccccc3n2)CC1`, for which the growth in the test with HCT-15 colon is 85.3%; in the test with HT29 colon, 11.6%; in the test with SNB-75 CNS, 79.4%; in the test with SNB-19 CNS, 87.5%; with U251 CNS, 69.4%; in the test on PC-3 prostate, 108%. Moreover, the growth in the test with SK-MEL-5 melanoma is 45.6%; in the test with UACC-62 melanoma it was 6.81% (active); in the test on LOX IMVI melanoma, 80.4%; in the test with SK-MEL-28 melanoma, 3.91% (active); in the test on EKVX NSCLC, 82.6%; in the test on SN12C renal, 92.3%. In addition, the growth with UO-31 renal was 64%; in the test on TK-10 renal, 47.3%; in the test with ACHN renal it was 70.2%; in the test with CAKI-1 renal, 54.9%; in the test with A498 renal, 75.1%; with CCRF-CEM leukemia, 100%. The growth in the test on MOLT-4 leukemia is 74.7%.
With `COc1cc2c(Oc3ccc4[nH]c(C)cc4c3F)ncnc2cc1OCCCN1CCCC1`, the growth was 99.4% with HCT-15 colon; 83.9% with HT29 colon; 50.9% with SNB-75 CNS; 88.2% in the test with SNB-19 CNS; 63.2% in the test on U251 CNS; 103% in the test with PC-3 prostate. In addition, the growth was 104% in the test on SK-MEL-5 melanoma; 103% in the test with UACC-62 melanoma; 85.8% with LOX IMVI melanoma; 95.8% in the test on SK-MEL-28 melanoma; 95.4% in the test on EKVX NSCLC; 91.9% with SN12C renal. The growth is 45.3% with UO-31 renal; 90.8% with TK-10 renal; 68.2% with ACHN renal; 58.9% with CAKI-1 renal; 2.51% (active) in the test on A498 renal; 106% in the test on CCRF-CEM leukemia. Moreover, the growth with MOLT-4 leukemia is 62.9%.
As to `C[C@@]1(C(=O)Nc2ccc(F)nc2)CCCN1c1nc(Nc2cc(C3CC3)[nH]n2)c2cccn2n1`, the growth is 26.5% with HCT-15 colon; -31.8% (active) in the test on HT29 colon; -53.2% (active) with SNB-75 CNS; 55.2% with SNB-19 CNS; 32.3% in the test on U251 CNS; 30.8% in the test with PC-3 prostate. For the same molecule, the growth in the test on SK-MEL-5 melanoma was 48.1%; with UACC-62 melanoma, 17.5%; in the test with LOX IMVI melanoma, -35.5% (active); in the test with SK-MEL-28 melanoma it was 43.6%; with EKVX NSCLC, 46.2%; in the test on SN12C renal, 34.6%. For the same molecule, the growth was 2.07% (active) with UO-31 renal; 35.9% with TK-10 renal; 25.7% with ACHN renal; -17.7% (active) in the test on CAKI-1 renal; -41.7% (active) in the test with A498 renal; 44% in the test with CCRF-CEM leukemia. The growth in the test on MOLT-4 leukemia is 30.3%.
For `CNC(=O)CN1CCC(Oc2cc3c(Nc4cccc(Cl)c4F)ncnc3cc2OC)CC1`, the growth with HCT-15 colon was 66.8%; in the test on HT29 colon, 36.8%; with SNB-75 CNS, 20.9%; in the test with SNB-19 CNS, 70.3%; in the test on U251 CNS, 80.4%; in the test on PC-3 prostate, 65.7%. Also, the growth in the test with SK-MEL-5 melanoma is 77.2%; in the test on UACC-62 melanoma it was 86.8%; with LOX IMVI melanoma it was 37.7%; in the test on SK-MEL-28 melanoma, 91.7%; in the test with EKVX NSCLC, 32.1%; in the test on SN12C renal, 42.7%. In addition, the growth is 26.3% with UO-31 renal; 1.03% (active) in the test with TK-10 renal; 8.22% (active) in the test with ACHN renal; 10.6% in the test with CAKI-1 renal; 44.2% in the test on A498 renal; 64.7% in the test with CCRF-CEM leukemia. Besides, the growth with MOLT-4 leukemia is 51.7%.
